From PubChem BioAssay
Several values for one entry are separate records, joined by “and”; a condition that tells them apart may be missing. Equal values may be shown once. Inconclusive results are not listed. Activity calls are given as the source filed them.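 Rule for the calls, unless noted: active = normalized viability below 100% at a tested concentration; inactive = the rest.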

Key:
[1] = ovarian cancer cell viability with rucaparib, profiling panel, oncology-focused library, rucaparib conditional (AID 1508598); conditions: patient-derived ovarian cancer cells, CellTiter-Glo viability, 144 h, stronger effect = lower value
[2] = growth inhibition of DIPG glioma cells, dose response, cell-based, SU-DIPG-XIII, MIPE4.0, CellTiter-Glo, qHTS (AID 1347061; cut-off not given, nearly all actives have AC50 up to about 37 µM;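 note: cells exposed to compound for 48 hours before readout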); conditions: SU-DIPG-XIII viability, CellTiter-Glo ATP luminescence
[3] = growth inhibition of DIPG glioma cells, dose response, cell-based, SU-DIPG-IV, MIPE4.0, CellTiter-Glo, qHTS (AID 1347063; cut-off not given, nearly all actives have AC50 up to about 30 µM;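 note: compound exposure lasted 48 hours before the viability readout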); conditions: SU-DIPG-IV viability, CellTiter-Glo ATP luminescence
[4] = SU-DIPG-VI glioma cell viability, MIPE4.0 library, CellTiter-Glo luminescence, qHTS (AID 1347066; cut-off not given, nearly all actives have AC50 up to about 30 µM;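 note: cells exposed to compound for 48 hours before readout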); conditions: CellTiter-Glo ATP luminescence
[5] = sensitizers of A549 cells to miR-34 induction, primary screen, imaging, A549 dox-inducible miR-34, nuclei and caspase counts (AID 1347080;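 active = compounds whose cell count with miR-34 switched on is under 0.7 times the count with it off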); conditions: A549 miR-34 inducible, Hoechst nuclei count, 48 h
[6] = survival rescue of mitochondrial mutant cells in low glucose, primary screen, MELAS cybrids, Rieske KO mouse fibroblasts, CellTiter-Glo (AID 1508586;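 active = mean z-score across replicates of 1.96 or higher in either the MELAS or the Rieske mutant cell line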;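 note: z relative to plate mean and SD of compound and empty wells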)
[7] = viability loss in pontine glioma line – cell-based, SU-DIPG-XXV, MIPE5.0, CellTiter-Glo, qHTS, dose response (AID 1347065; cut-off not given, nearly all actives have AC50 up to about 26 µM;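 note: cells exposed to compound for 48 hours before ATP readout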); conditions: CellTiter-Glo ATP luminescence
[8] = SU-DIPG-XXV glioma cell viability, MIPE5.0 library, qHTS (AID 1347068; cut-off not given, nearly all actives have IC50 up to about 30 µM)
[9] = modifiers of HSF1 nuclear foci, imaging, Selleck Cancer Library (AID 1347162; in the data active = plate-normalised HSF1 focus index below about 0.46); conditions: human cells, at 10 µM; SSMD: measured here: HSF1 foci SSMD mean; cell count: measured here: cell number; plate-normalised HSF1 focus index: stronger effect = lower value
[10] = growth inhibition of DIPG glioma cells, dose response, cell-based, JHH-DIPG-1, MIPE4.0, CellTiter-Glo, qHTS (AID 1347062; cut-off not given, nearly all actives have AC50 up to about 27 µM); conditions: JHH-DIPG-1 viability, CellTiter-Glo ATP luminescence
[11] = growth inhibition of DIPG glioma cells, dose response, cell-based, SU-DIPG-XIII, MIPE5.0, CellTiter-Glo, qHTS (AID 1347064; cut-off not given, nearly all actives have AC50 up to about 23 µM); conditions: SU-DIPG-XIII viability, CellTiter-Glo ATP luminescence
[12] = JHH-DIPG-1 glioma cell viability, MIPE5.0 library, CellTiter-Glo luminescence, qHTS (AID 1347067; cut-off not given, nearly all actives have AC50 up to about 26 µM;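 note: cells exposed to compound for 48 hours before readout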); conditions: JHH-DIPG-1 glioma viability, CellTiter-Glo ATP luminescence
[13] = at 0.313 µM, OCI-P5x cells, with rucaparib 20 µM, 100% = cells with rucaparib alone
[14] = at 0.313 µM, OCI-P5x cells, without rucaparib
[15] = at 1.25 µM, OCI-C5x cells, with rucaparib 10 µM, 100% = cells with rucaparib alone
[16] = at 1.25 µM, OCI-C5x cells, without rucaparib
[17] = at 1.25 µM, OCI-P5x cells, with rucaparib 20 µM, 100% = cells with rucaparib alone
[18] = at 1.25 µM, OCI-P5x cells, without rucaparib
[19] = at 5 µM, OCI-C5x cells, with rucaparib 10 µM, 100% = cells with rucaparib alone
[20] = at 5 µM, OCI-C5x cells, without rucaparib
[21] = at 5 µM, OCI-P5x cells, with rucaparib 20 µM, 100% = cells with rucaparib alone
[22] = at 5 µM, OCI-P5x cells, without rucaparib
[23] = stronger effect = lower value, cell number ratio, induced over uninduced
[24] = measured here: relative caspase fold change +Dox/-Dox
[25] = measured here: total cells with miR-34 induction, stronger effect = lower value
[26] = measured here: total cells without miR-34 induction
[27] = MELAS cybrid survival, CellTiter-Glo 48 h, stronger effect = higher value
[28] = Rieske KO mouse fibroblast survival, CellTiter-Glo 72 h
[29] = at 0.000305 µM, OCI-C5x cells, with rucaparib 10 µM, 100% = cells with rucaparib alone
[30] = at 0.000305 µM, OCI-C5x cells, without rucaparib
[31] = at 0.000305 µM, OCI-P5x cells, with rucaparib 20 µM, 100% = cells with rucaparib alone
[32] = at 0.000305 µM, OCI-P5x cells, without rucaparib
[33] = at 0.00122 µM, OCI-C5x cells, with rucaparib 10 µM, 100% = cells with rucaparib alone
[34] = at 0.00122 µM, OCI-C5x cells, without rucaparib
[35] = at 0.00122 µM, OCI-P5x cells, with rucaparib 20 µM, 100% = cells with rucaparib alone
[36] = at 0.00122 µM, OCI-P5x cells, without rucaparib
[37] = at 0.00488 µM, OCI-C5x cells, with rucaparib 10 µM, 100% = cells with rucaparib alone
[38] = at 0.00488 µM, OCI-C5x cells, without rucaparib
[39] = at 0.00488 µM, OCI-P5x cells, with rucaparib 20 µM, 100% = cells with rucaparib alone
[40] = at 0.00488 µM, OCI-P5x cells, without rucaparib
[41] = at 0.0195 µM, OCI-C5x cells, with rucaparib 10 µM, 100% = cells with rucaparib alone
[42] = at 0.0195 µM, OCI-C5x cells, without rucaparib
[43] = at 0.0195 µM, OCI-P5x cells, with rucaparib 20 µM, 100% = cells with rucaparib alone
[44] = at 0.0195 µM, OCI-P5x cells, without rucaparib
[45] = at 0.0781 µM, OCI-C5x cells, with rucaparib 10 µM, 100% = cells with rucaparib alone
[46] = at 0.0781 µM, OCI-C5x cells, without rucaparib
[47] = at 0.0781 µM, OCI-P5x cells, with rucaparib 20 µM, 100% = cells with rucaparib alone
[48] = at 0.0781 µM, OCI-P5x cells, without rucaparib
[49] = at 0.313 µM, OCI-C5x cells, with rucaparib 10 µM, 100% = cells with rucaparib alone
[50] = at 0.313 µM, OCI-C5x cells, without rucaparib

C[C@H](NC(=O)Cc1cc(F)cc(F)c1)C(=O)N[C@@H]1C(=O)N(C)c2ccccc2-c2ccccc21
inactive: viability [1, 15] 142% | viability [1, 16] 144% | viability [1, 19] 146% | viability [1, 20] 141%
active: viability [1, 13] 90.1% | viability [1, 14] 99.7% | viability [1, 17] 97.9% | viability [1, 18] 99% | viability [1, 21] 87.4% | viability [1, 22] 90.3%

O=c1cc(-c2ccc(O)c(O)c2)oc2cc(O)cc(O)c12
8620 and 6020 and 9220: cell count [5, 26]
1.18 and 0.969 and 1.11: fold change [5, 24]
7040 and 6030 and 8740: cell count [5, 25]
-0.97 and -0.213: z-score [6, 28]
inactive: outcome [2] | outcome [3] | outcome [4] | fold change [5, 23] 0.817 and 1 and 0.947 | z-score [6, 27] -0.397 and 1.32

COc1cc2ncnc(Nc3cc(Br)c(O)c(Br)c3)c2cc1OC
inactive: outcome [2] | outcome [4]
active: AC50 [3] 2.35 µM

CCOC(=O)C1=C(C)NC2=C(C(=O)CC(C)(C)C2)C1c1ccc(-c2ccccc2)cc1 (stereo not drawn)
active: AC50 [3] 14.8 µM | AC50 [7] 23.5 µM
inactive: outcome [2] | outcome [8]

COc1cccc2c1CCCC2CCCN1CCN(C2CCCCC2)CC1 (stereo not drawn)
inactive: outcome [2] | plate-normalised HSF1 focus index [9] 0.878
active: AC50 [3] 18.7 µM
-2.1: SSMD [9]
5730: cell count [9]

N#Cc1ccc(NC(=O)Nc2ccccc2Br)c2n[nH]nc12
7440: cell count [9]
-0.0129: SSMD [9]
inactive: outcome [2] | outcome [7] | plate-normalised HSF1 focus index [9] 1

CN(C)c1cc(NC(=O)CNC(C)(C)C)c(O)c2c1C[C@H]1C[C@H]3[C@H](N(C)C)C(=O)C(C(N)=O)=C(O)[C@@]3(O)C(=O)C1=C2O
inactive: outcome [2] | outcome [10] | outcome [4] | z-score [6, 27] 0.577
0.0397: z-score [6, 28]

CCOC(=O)c1c(CSc2ccccc2)n(C)c2cc(Br)c(O)c(CN(C)C)c12
6850: cell count [5, 26]
0.958: fold change [5, 24]
6100: cell count [5, 25]
-0.358: z-score [6, 28]
active: AC50 [7] 20.9 µM
inactive: outcome [2] | outcome [4] | outcome [8] | fold change [5, 23] 0.89 | z-score [6, 27] -0.35

CN(C)N=Nc1nc[nH]c1C(N)=O
0.329 and 0.212: z-score [6, 28]
active: viability [1, 21] 99.7%
1.47 and 1.18: fold change [5, 24]
9080 and 7660: cell count [5, 25]
inactive: outcome [2] | outcome [3] | outcome [11] | outcome [12] | fold change [5, 23] 0.887 and 0.898 | z-score [6, 27] -0.353 and -0.0151 | viability [1, 29] 107% | viability [1, 30] 101% | viability [1, 31] 107% | viability [1, 32] 108% | viability [1, 33] 106% | viability [1, 34] 108% | viability [1, 35] 109% | viability [1, 36] 108% | viability [1, 37] 111% | viability [1, 38] 107% | viability [1, 39] 106% | viability [1, 40] 104% | viability [1, 41] 105% | viability [1, 42] 105% | viability [1, 43] 103% | viability [1, 44] 112% | viability [1, 45] 111% | viability [1, 46] 109% | viability [1, 47] 105% | viability [1, 48] 110% | viability [1, 49] 112% | viability [1, 50] 109% | viability [1, 13] 105% | viability [1, 14] 110% | viability [1, 15] 116% | viability [1, 16] 120% | viability [1, 17] 104% | viability [1, 18] 111% | viability [1, 19] 201% | viability [1, 20] 164% | viability [1, 22] 113%
10200 and 8520: cell count [5, 26]

CN(C)c1nc(Cc2ccc(NC(=O)c3ccc4ccccc4c3)cc2)nc(Cl)c1CC(=O)O
inactive: outcome [2] | outcome [4]

COc1ccc2cc(-c3nc(-c4ccc(S(C)=O)cc4)[nH]c3-c3ccncc3)ccc2c1 (stereo not drawn)
7650: cell count [5, 25]
inactive: outcome [2] | outcome [11] | outcome [4] | fold change [5, 23] 1.33 | plate-normalised HSF1 focus index [9] 1.27 | z-score [6, 27] -0.573 | viability [1, 29] 108% | viability [1, 30] 102% | viability [1, 31] 107% | viability [1, 32] 103% | viability [1, 34] 101% | viability [1, 35] 107% | viability [1, 36] 105% | viability [1, 37] 106% | viability [1, 39] 103% | viability [1, 42] 107% | viability [1, 45] 104% | viability [1, 46] 109% | viability [1, 49] 145% | viability [1, 50] 122% | viability [1, 15] 122% | viability [1, 16] 148% | viability [1, 17] 106% | viability [1, 19] 110% | viability [1, 20] 113%
0.971: z-score [6, 28]
5750: cell count [5, 26]
6890: cell count [9]
0.892: fold change [5, 24]
active: AC50 [7] 14.8 µM | viability [1, 33] 95.3% | viability [1, 38] 95.5% | viability [1, 40] 96.1% | viability [1, 41] 96.9% | viability [1, 43] 91.1% | viability [1, 44] 90.7% | viability [1, 47] 95.6% | viability [1, 48] 95.1% | viability [1, 13] 87.7% | viability [1, 14] 93.7% | viability [1, 18] 84% | viability [1, 21] 26.6% | viability [1, 22] 26.9%
4.96: SSMD [9]

CC(C)OC(=O)C1=CN(C(=O)c2ccc(F)c(F)c2)CC(C)(C)c2c1[nH]c1ccccc21
0.0698: z-score [6, 28]
3.1: SSMD [9]
active: AC50 [3] 26.4 µM
0.501: fold change [5, 24]
7590: cell count [5, 26]
inactive: outcome [2] | outcome [11] | outcome [7] | outcome [4] | outcome [12] | outcome [8] | fold change [5, 23] 0.997 | plate-normalised HSF1 focus index [9] 1.17 | z-score [6, 27] -0.00254 | viability [1, 29] 123% | viability [1, 30] 126% | viability [1, 31] 115% | viability [1, 32] 112% | viability [1, 33] 116% | viability [1, 34] 130% | viability [1, 35] 117% | viability [1, 36] 110% | viability [1, 37] 128% | viability [1, 38] 128% | viability [1, 39] 111% | viability [1, 40] 115% | viability [1, 41] 108% | viability [1, 42] 126% | viability [1, 43] 118% | viability [1, 44] 115% | viability [1, 45] 112% | viability [1, 46] 128% | viability [1, 47] 115% | viability [1, 48] 116% | viability [1, 49] 125% | viability [1, 50] 131% | viability [1, 13] 113% | viability [1, 14] 114% | viability [1, 15] 114% | viability [1, 16] 122% | viability [1, 17] 114% | viability [1, 18] 106% | viability [1, 19] 125% | viability [1, 20] 118% | viability [1, 21] 114% | viability [1, 22] 113%
7100: cell count [9]
7570: cell count [5, 25]
